A selection: hits, their analogues and other compounds. The true share with any hit is near 3.3%.
NPSR antagonist: neuropeptide S receptor (human) antagonism, cAMP | Q6W5P4 | CHO-NPSR cells, cAMP TR-FRET, antagonist mode | Potency, µM (titrated, usually from 38.3 µM), inactives show at the highest dose activity change, negative = inhibition, hits mostly inhibitors | 1% of 220,000 active | AID 1461; further: nearly all actives have a fitted effect of over 50% in size
Target sequence (Q6W5P4 whole entry, looked up): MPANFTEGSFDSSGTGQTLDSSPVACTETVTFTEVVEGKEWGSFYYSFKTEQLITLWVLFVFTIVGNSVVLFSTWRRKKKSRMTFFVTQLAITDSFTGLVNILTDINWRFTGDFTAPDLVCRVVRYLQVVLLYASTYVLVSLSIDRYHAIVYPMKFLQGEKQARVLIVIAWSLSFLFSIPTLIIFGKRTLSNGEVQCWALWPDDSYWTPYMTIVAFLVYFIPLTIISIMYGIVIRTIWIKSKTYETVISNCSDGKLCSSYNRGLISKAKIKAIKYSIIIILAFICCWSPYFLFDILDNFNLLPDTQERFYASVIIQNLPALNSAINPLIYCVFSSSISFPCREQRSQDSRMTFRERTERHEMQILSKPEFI
Tau fluor cs: counter-screen for tau fibril formation inhibitors; AID 1463; tau K18 P301L Alexa594 fluorescence, heparin fibrillization; 0.93% of 280,000 active; Potency, µM (titrated, usually from 57.7 µM), for the others: top-dose activity change, negative = decrease; further: nearly all actives have a fitted effect of over 55% in size
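Human tau K18 P301L (15 uM unlabeled, 0.24 uM Alexa 594-labeled) in 100 mM sodium acetate pH 7 with 20 uM heparin, 6 hr at 37 C. ThT 30 uM added, 1 hr ambient; Alexa 594 FP and total fluorescence read at 555/632 nm.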
Tau fibril ThT: blocks human tau fibril formation measured by thioflavin T | 2.1% of 270,000 active | AID 1460 | recombinant tau K18 P301L, heparin-induced fibrillization, ThT fluorescence | Potency, µM (titrated, usually from 57.4 µM), without a hit: at the top dose activity, negative = inhibition, hits mostly inhibitors | P10636; further: nearly all actives have a fitted effect of over 55% in size
Target sequence (P10636 561-689 P618L limits assumed): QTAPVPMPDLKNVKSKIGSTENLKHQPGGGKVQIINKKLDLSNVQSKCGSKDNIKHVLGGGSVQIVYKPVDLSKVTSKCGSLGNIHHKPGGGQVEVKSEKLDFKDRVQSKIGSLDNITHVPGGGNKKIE
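Using a mix of unlabeled (15 uM) and Alexa 594-labeled (0.24 uM) tau K18 P301L, heparin-triggered fibrillization over 6 hr at 37 C was scored by ThT fluorescence.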
Tau fibril FP: tau fibrillization inhibition (FP); 0.39% of 280,000 active; K18 P301L tau heparin fibrillization, Alexa594 FP, 6 h; Potency, µM (highest dose often 57.7 µM), inactives show at the highest dose activity, negative = inhibition, actives largely listed as inhibitors; P10636; further: nearly all actives have a fitted effect of over 55% in size
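Quantitative HTS format: compounds meet 15 uM recombinant K18 P301L tau and Alexa 594-tau tracer in 100 mM sodium acetate pH 7; 20 uM heparin triggers fibrillization at 37 C over 6 hr; FP gives the signal.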
KinaseGlo FLuc: Kinase-Glo luciferase inhibition (counter-screen) | Q27757 | Potency, µM (doses to about 38.3 µM), inactives show at the highest dose activity change, negative = inhibition, usual class: inhibitors | AID 1379 | Kinase-Glo luciferase, ATP luminescence, 8 min | 0.28% of 200,000 active; further: nearly all actives have a fitted effect of over 60% in size
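Substrate mix (final 50 mM imidazole pH 7.2, 50 mM KCl, 7 mM MgCl2, 10 uM ATP, 0.01% Tween 20, 0.05% BSA) plus pin-tool compound, then Kinase-Glo detection mix; 8 min ambient, luminescence read.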
* = called active by the depositor; ? = inconclusive; · = not tested or not shown; [ ] = remark or other dose. The call rests on the fitted dose curve; in most records, active means well fitted curve in the direction sought with a large enough effect; inconclusive means small, poorly fitted or top-dose-only effect, or another doubt; inactive means no such curve, though single readings can be large; an effect the other way counts as inactive or inconclusive. On the % scale 0 is the no-effect control and ±100 the full control effect; potency means the concentration at half of the fitted maximal effect.

SMILES	NPSR antagonist	Tau fluor cs	Tau fibril ThT	Tau fibril FP	KinaseGlo FLuc
COc1cc(OC)cc(C(=O)Nc2ccc3nc(N4CCC(C)CC4)cc(C)c3c2)c1	·	3.98µM*[quencher]	?	?	·
CC(Sc1nnc(NC2CCCCC2)s1)C(=O)Nc1ccc2c(c1)C(=O)c1ccccc1C2=O (stereo unspecified)	9.0%	15.8µM*[quencher]	?	14.3%	0.0%
NS(=O)(=O)c1ccc(-c2ccc(/C=N/NC(=O)c3ccc([N+](=O)[O-])cc3)o2)cc1	-0.3%	-22.3%	?	3.2%	·
COc1ccc(-n2ccn(CC(=O)NCCc3ccccc3)c(=O)c2=O)cc1OC	·	16.7%	?	13.0%	·
Cc1cccc(-n2c(=O)c3c(c4cc(C)ccc4n3C)n(CC(=O)NCC3CCCO3)c2=O)c1 (stereo unspecified)	·	4.7%	7.6%	0.1%	·
O=C(Nc1ccc(N2CCOCC2)cc1)Nc1ccc(Cl)c(Cl)c1	-14.3%[46.1 µM]	8.91µM*[quencher]	12.6µM*	?	-1.7%
Cn1c(=O)c2[nH]c([C@@H]3CC(=O)C[C@H](c4nc5c([nH]4)c(=O)n(C)c(=O)n5C)N3)nc2n(C)c1=O	·	·	·	·	-0.2%[7.66 µM]
Cc1ccc2c(c1C)NC(C(=O)O)C1CC=CC21 (stereo unspecified)	-1.0%[46.1 µM]	?	11.2µM*	?	-12.9%
COc1ccccc1CNc1nc2nc(C)c(Cl)c(C)n2n1	·	-7.1%	-3.7%	-6.9%	·
O=C(Nc1ccccc1)c1sc2cc(C(F)(F)F)cnc2c1-c1cccs1	10µM*	-17.1%	-16.2%	-2.8%	-1.8%
COC(=O)c1c(NC(=O)/C=C/C(=O)O)sc(C)c1-c1ccc(C(C)C)cc1	12.6µM*	-5.6%	?	-2.4%	0.0%
CCOc1ccc(C2C(C#N)=C(N)SC(N)=C2C#N)c(OCC)c1	25.7%[46.1 µM]	?	?	?	3.1%
O=C(OCc1cc(=O)n2nc(C3CC3)sc2n1)c1ccc(NC(=O)c2ccccc2F)cc1	·	-4.2%	-0.1%	-9.6%	·
CCCCS(=O)(=O)c1nc(-c2ccc(Br)cc2)cc(-c2ccccc2)c1C#N	·	-17.0%	-12.6%	-17.8%	·
Cc1ccc(OCCNc2cc(N3CCN(CCO)CC3)ccc2[N+](=O)[O-])cc1C	1.3%	?	15.8µM*	-8.4%	-0.7%
COc1ccc(OC)c(NC(=O)Nc2ccc(Cl)cc2)c1	-16.6%[46.1 µM]	14.1µM*[quencher]	?	20.7%	-3.2%
O=C(O)CCC(=O)N1CCc2cc(S(=O)(=O)NCc3ccc(F)cc3)ccc21	·	1.3%	2.5%	-0.7%	·
CC(C)[C@H](NC(=O)CNC(=O)OC(C)(C)C)C(=O)N[C@H](C=O)C(C)C	·	-1.8%	-6.3%	-4.5%	·
O=C(N/N=C/c1c[nH]c2ccccc12)c1sc2ccccc2c1Cl	-24.7%[46.1 µM]	8.91µM*[quencher]	?	-2.7%	-1.2%
CCC(=O)OCCNc1cc(Sc2nccn2C)c2nonc2c1[N+](=O)[O-]	?	?	4.47µM*	-10.3%	3.5%
N#C/C(=C(/O)c1ccc(-c2cccc([N+](=O)[O-])c2)o1)c1nc2ccccc2s1	9.6%	?	6.31µM*	9.8%	-1.4%
Cc1sc(NC(=O)c2sc3nc4c(C)cccc4cc3c2N)c(C#N)c1C	?	?	15.8µM*	-8.5%	-5.1%
Cc1ccc(NC(=S)c2nc3ccccc3[nH]2)c(C)c1	-11.2%	?	?	2.2%	-13.8%
CCCCOCCCNC(=S)Nc1ccc(S(=O)(=O)N2CCOCC2)cc1	-7.3%	-19.5%	-1.0%	?	·
OC[C@@H]1[C@@H](c2ccccc2)C(c2cccc(Cl)c2)=NN1c1ccccc1	·	17.8µM*[quencher]	?	?	3.5%[39.9 µM]
SMILES	NPSR antagonist	Tau fluor cs	Tau fibril ThT	Tau fibril FP	KinaseGlo FLuc
Cc1cc(C)n(-c2nc(Nc3ccccc3C(F)(F)F)nc(-n3nc(C)cc3C)n2)n1	0.316µM*	-13.0%	-22.9%	-11.2%	-3.5%
COc1ccc(C(c2c(C)[nH]n(C(N)=S)c2=O)C(C#N)C#N)cc1 (stereo unspecified)	?	-26.2%	?	?	0.0%
OC(CNCCC1C=Nc2ccccc21)Cn1c2ccc(Cl)cc2c2cc(Cl)ccc21 (stereo unspecified)	10µM*	3.16µM*[quencher]	?	?	-3.9%
Cc1ccc(S(=O)(=O)c2c[nH]c3cc4c(cc3c2=O)OCO4)cc1	14.3%	12.5%	·	4.1%	·
Cc1cc(Br)ccc1NC(=O)C1CCN(S(=O)(=O)c2cccc3nsnc23)CC1	·	-17.0%	-7.8%	-7.5%	·
COc1ccc(C(=O)c2oc3ccccc3c2NC(=O)COc2c(C)cc(C)cc2C)cc1	·	-16.5%	?	?	·
Cc1cccc(C)c1OCc1cc(=O)n2c3c(sc2n1)CCCC3	·	-11.3%	?	0.6%	·
O=C1/C(=C/C=C/c2ccco2)SC(=S)N1NS(=O)(=O)c1ccccc1	-15.6%	?	·	15.8µM*	·
CCCCNc1nc2c(c(=O)n(Cc3ccc(Cl)c(Cl)c3)c(=O)n2C)n1C	·	11.2µM*[quencher]	?	?	·
O=C(c1ccc(F)cc1)N1CCN(c2ccc([N+](=O)[O-])cc2-n2cccc2)CC1	10µM*	?	·	1.7%	·
CC1(C)CC(=O)C(CC2=C(O)CC(C)(C)CC2=O)=C(O)C1	-4.2%[46.1 µM]	-22.7%	15.8µM*	39.8µM*	-4.4%
COc1ccc(O)c(C(=O)/C=C/c2cc3ccccc3o2)c1	-23.1%	?	?	8.2%	·
O=C(/C=C/NNC(=O)c1ccccc1)c1ccc(Br)cc1	-16.4%[46.1 µM]	?	25.1µM*	0.5%	1.3%
Cc1ccc(-c2nc(CCNC(=O)C(=O)Nc3ccc(F)cc3F)cs2)cc1	·	-12.4%	-11.3%	-4.1%	·
CCCCSCCCNC(=O)CN1C(=O)COc2ccc(S(=O)(=O)N3CCC(C)CC3)cc21	·	-18.9%	-1.1%	-1.5%	·
CCC1CN(C(=O)Nc2cc(C)cc(C)c2)c2ccccc2O1 (stereo unspecified)	·	-24.6%	-9.4%	5.0%	·
COc1cc(/C=C2\SC(=S)N(Nc3ncc(C(F)(F)F)cc3Cl)C2=O)ccc1O	?	14.1µM*[quencher]	15.8µM*	-14.9%	-2.8%
CN(C)c1ccc(-c2nc(-c3cccs3)c(-c3cccs3)[nH]2)cc1	·	10µM*[quencher]	?	-0.9%	·
N/C(=N\OC(=O)c1cccs1)c1ccccc1	20.5%	-3.3%	-3.8%	3.6%	10µM*
O=C(Oc1ccc(NC2=C(Cl)C(=O)c3ccccc3C2=O)cc1)c1ccc([N+](=O)[O-])cc1	?	2.82µM*[quencher]	3.16µM*	?	-3.6%
O=C(/C=C/c1cccnc1)c1cc(F)ccc1O	15.8%	25.7%	-4.9%	14.3%	·
CC/C(C)=N/Nc1nc(-c2cc3cccc(OC)c3oc2=O)cs1	13.2%	?	17.8µM*	-4.8%	·
CC(C)CCn1c(=O)c2cccnc2n(CC(=O)Nc2ccccc2F)c1=O	·	-7.3%	4.6%	-18.2%	·

From PubChem BioAssay
